Bioassay records as filed in PubChem.
An excerpt weighted towards active compounds, which were near 19% of everything screened.
HT1080 IDH1KD tx – qHTS for induction of synthetic lethality in tumor cells producing 2HG: qHTS for the HT-1080-IDH1KD cell line; HT-1080 IDH1 knockdown viability, ATP luminescence, 48 h; Potency, µM (highest dose often 46.1 µM), inactives show at the top dose activity, negative = toxicity, actives largely listed as cytotoxic; actives 2% (n = 360,000); AID 686971, 2013;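 also: potency is read from the fitted curve at half-maximal effect; 0% = DMSO wells and -100% = cell-free medium wells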
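IDH1KD HT-1080 cells, 750/well, RPMI + 5% FBS; compound pinned after 2 h settling; 48 h, 37 °C; CellTiter-Glo luminescence; % activity normalised to DMSO and no-cell wells; curves fitted, classed by r2 and efficacy.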
DT40 TDP1 CPT – qHTS for Inhibitors of human tyrosyl-DNA phosphodiesterase 1 (TDP1): qHTS in cells in presence of CPT; chicken DT40 Tdp1-/-;hTDP1 cells + 20 nM CPT, ATP luminescence, 48 h; Potency, µM (highest dose often 46.2 µM), without a hit: at the highest dose activity change, negative = growth inhibition, usual class: inhibitors; actives 12% (n = 420,000); also: potency is read from the fitted curve at half-maximal effect; nearly all actives have a fitted effect of over 55% in size
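Chicken DT40 Tdp1-/- cells stably complemented with human TDP1 were seeded at 400 cells/well in medium containing 20 nM camptothecin, exposed to pin-transferred compounds, and grown at 37 °C for at least 48 hr. Viability was read as ATP luminescence.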
DT40 TDP1 no CPT – qHTS for Inhibitors of human tyrosyl-DNA phosphodiesterase 1 (TDP1): qHTS in cells in absence of CPT. DT40 Tdp1-/- hTDP1 cells, no CPT, ATP luminescence, 48 h. Potency, µM (doses to about 46.2 µM), inactives show at the top dose activity change, negative = growth inhibition, most hits filed as inhibitors. actives 15% (n = 420,000). AID 686978, 2013; also: potency is read from the fitted curve at half-maximal effect; nearly all actives have a fitted effect of over 55% in size
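Compound effects on proliferation are scored in DT40 Tdp1-/-;hTDP1 cells in the absence of CPT. ATP levels (CellTiter-Glo luminescence) are recorded after a ≥48 hr, 37 °C incubation.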
IL-1B inflam inh – qHTS for Inhibitors of Inflammasome Signaling: IL-1-beta AlphaLISA Primary Screen; actives 4.7% (n = 360,000); activity change, % at 57.5 µM; THP-1 LPS/ATP IL-1B secretion, AlphaLISA, 16 h; hits give low values; in the data active = activity change below about -50%; inconclusive = mostly about -30% to -49%
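THP-1 cells pretreated 1 hr with compounds (up to 57.5 uM final), then stimulated with LPS (250 ng/mL final) plus ATP (1.25 mM final); secreted IL-1B measured by AlphaLISA after 16 hr, decreased signal indicating inhibition.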
ELG1 DNA repair – qHTS screen for small molecules that inhibit ELG1-dependent DNA repair in human embryonic kidney (HEK293T) cells expressing luciferase-tagged ELG1. Potency, µM (highest dose often 46.1 µM), for inactives: top-dose activity change, negative = inhibition, hits mostly inhibitors. HEK293T ELG1-luciferase reporter, luminescence, 16 h; DNA damage induced by 5-fluorouridine. AID 504467, 2011. actives 2.3% (n = 330,000); also: potency is read from the fitted curve at half-maximal effect; nearly all actives have a fitted effect of over 55% in size
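5-Fluorouridine DNA damage + compound/DMSO, 2,000 cells/well, 16 h, 37 °C/5% CO2. ONE-Glo, 30 min RT, luminescence. Readout = decrease in reporter signal.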
HT1080NT lethal – qHTS for induction of synthetic lethality in tumor cells producing 2HG: qHTS for the HT-1080-NT fibrosarcoma cell line; HT-1080-NT fibrosarcoma viability, CellTiter-Glo ATP luminescence, 48 h; Potency, µM (highest dose often 46.1 µM), inactives show at the top dose activity, negative = less viability, usual class: cytotoxic; actives 1.6% (n = 360,000);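 also: NT is the 2HG producing partner of a matched IDH1 knockdown line; potency is read from the fitted curve at half-maximal effect; 0% = DMSO-treated cells and -100% = media-only wells without cells; nearly all actives have a fitted effect of over 55% in size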
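Compounds were tested in concentration-response format on HT-1080-NT cells for 48 hours at 37 degrees C. Cell viability came from CellTiter-Glo luminescence; curves were classified by r2, response magnitude and activity.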
An asterisk follows results filed as active; i = inactive; ? = inconclusive; nt = no result shown; [ ] = remark or other dose. Unless noted, calls follow the shape of the dose curve; as a rule, active = well fitted curve in the direction sought with a large enough effect; inconclusive = small, poorly fitted or top-dose-only effect, or another doubt; inactive = no such curve, though single readings can be large; an effect the other way counts as inactive or inconclusive. Unless noted, % is scaled to controls: 0 for no effect and ±100 for the full control effect.

SMILES	HT1080 IDH1KD tx	DT40 TDP1 CPT	DT40 TDP1 no CPT	IL-1B inflam inh	ELG1 DNA repair	HT1080NT lethal
CN(Cc1ccccc1)C(=O)c1cc2c(s1)-c1ccc(Cl)cc1SC2	nt	?	23µM*	nt	nt	nt
O=[N+]([O-])c1ccc(Nc2c3ccccc3nc3ccccc23)cc1	?	?	?	-3	?	?
CCCCN(C)c1ncnc2c1cnn2-c1cccc(Cl)c1	nt	23µM*	16µM*	nt	nt	nt
Cc1ccc(NC(=O)c2ccc3c(c2)OCCO3)cc1C	-9%	-10%	?	-50*	?	0%
CC(=O)c1c(C(C)=O)c(C)n(Cc2ccc(Cl)cc2)c1C	?	16µM*	18µM*	-10	-6%	-16%
COc1cc(OC)cc(C(=O)Nc2nnc3n2CCS3)c1	nt	-12%	?	nt	nt	nt
CN(C)c1ccc(/C=C2\C=Cc3ccccc32)c(Cl)c1	nt	?	13µM*	nt	nt	nt
Cc1noc(/C=C/c2ccco2)c1S(=O)(=O)N1CCC(C(=O)NC(C)c2ccccc2)CC1 (stereo not drawn)	-3%	-27%	?	-14	?	-1%
COC(=O)C1=CN(c2ccc(F)cc2)C(N)=C(C#N)C1c1cccc(OC)c1OC (stereo not drawn)	0%	?	?	-18	nt	1%
COc1cccc(/C=N/NC(=S)Nc2cccc(S(=O)(=O)N(C)C)c2)c1	0%	4.1µM*	8.2µM*	6	-4%	-4%
COc1cccc(NC(=O)CN2C(=O)NC(c3ccccc3)(c3ccccc3)C2=O)c1	-21%	20%	?	-22	-1%	-28%
CCOC(=O)c1cc(-c2ccccc2)n(CC(=O)NCc2ccc(C)cc2)c1C	nt	?	8.2µM*	nt	nt	nt
Cc1ccsc1/C=N/n1c(-c2cc(-c3ccccc3)n[nH]2)n[nH]c1=S	-3%	?	?	19	20%	-4%
COCCCNC(=O)N1[C@H](c2cccs2)[C@@H](C)C(=O)[C@@H](C)[C@@H]1c1cccs1	nt	?	-25%	nt	nt	nt
COc1ccccc1C(=O)Nc1ccc(N2CCN(C(C)=O)CC2)cc1	-1%	3%	-7%	-56*	5%	-1%
COc1ccc(C(CC(=O)c2ccccc2)CC(=O)c2ccccc2)cc1	1%	?	?	-22	?	0%
CCOc1ccc(CCNC(=O)C2CCCN(c3nnc(C)c4c(C)n(-c5ccccc5)nc34)C2)cc1 (stereo not drawn)	nt	21µM*	?	nt	nt	nt
Cc1ccc(CC2SC(=Nc3ccccc3)N(c3ccccc3)C2=O)cc1 (stereo not drawn)	-11%	-12%	-25%	-6	-11%	-13%
Cc1cc(C)c(OCC(=O)OCC(=O)N2c3ccccc3CC2C)c(C)c1 (stereo not drawn)	0%	-11%	-6%	23	?	-3%
CCN(CC)C(=O)Cn1c(=O)cc(C)c2c(C)nn(-c3cccc(Cl)c3C)c21	nt	15µM*	12µM*	nt	nt	nt
O=C(/C=C/c1cccc(Cl)c1)OCC(=O)c1ccc[nH]1	19%	1%	4%	12	nt	19%
COCCNC(=O)c1c[nH]c2ccc(S(=O)(=O)N3CCOCC3)cc2c1=O	2%	-12%	21%	-9	3%	6%
Cc1onc(-c2ccccc2Cl)c1C(=O)OCC(=O)c1c(N)n(C)c(=O)n(C)c1=O	-10%	7.3µM*	7.3µM*	-21	?	-6%
CC1(C(=O)NS(=O)(=O)c2ccccc2C(F)(F)F)CCN1C(=O)CC1CCCC1 (stereo not drawn)	16%	-12%	-6%	6	nt	20%
O=C(Nc1cccc(F)c1)C1CCN(c2nc3ccccc3nc2C(F)(F)F)CC1	nt	18µM*	16µM*	nt	nt	nt
SMILES	HT1080 IDH1KD tx	DT40 TDP1 CPT	DT40 TDP1 no CPT	IL-1B inflam inh	ELG1 DNA repair	HT1080NT lethal
CC1Cc2ccccc2N1S(=O)(=O)c1cccc(C(=O)NCCCO)c1 (stereo not drawn)	10%	-28%	-18%	34	-3%	11%
O=C(NCc1ccccc1)C(CCc1ccccc1)n1c(=O)c(-c2cc3ccccc3[nH]2)nc2ccccc21 (stereo not drawn)	?	13µM*	9.2µM*	22	nt	?
CCN1C(=NCCOC)N[C@@H](c2cccc(C(F)(F)F)c2)C(C(=O)OC)=C1C	-4%	21µM*	18µM*	?	16%	-16%
CCCN(CC1CC1)c1cc2c(c3c1ccn3C)C1CCC2C1 (stereo not drawn)	?	?	?	31	nt	?
Cc1ccc(S(=O)(=O)N(CC(=O)NCc2ccco2)Cc2ccc(F)cc2)cc1	2%	-15%	-19%	-10	-16%	13%
CCN1CCN(c2cc(C)c3cc(NC(=O)c4ccc(C)c(C)c4)ccc3n2)CC1	2%	?	18µM*	-7	6%	-2%
CCN1C(Nc2ccccc2)=NC[C@@H]1Cc1ccccc1	10%	?	-23%	-2	?	10%
COc1cccc(CN2CC(C(=O)NC3CCC3)CCC2=O)c1 (stereo not drawn)	-1%	-1%	-23%	14	0%	2%
COc1ccccc1CC(=O)N1CCN(c2cccc(C(F)(F)F)c2)CC1	-16%	23µM*	13µM*	-5	-11%	?
CCCCCCCCCCCCCCC(C(=O)O)C(O)(CC(=O)OC)C(=O)O (stereo not drawn)	nt	10µM*	8.2µM*	nt	nt	nt
Cn1cc([N+](=O)[O-])c(C(=O)N(Cc2ccccc2)Cc2ccccc2)n1	-10%	?	26µM*	10	5%	4%
Cc1nc(N2CCN(C(=O)c3ccco3)CC2)c2c3c(sc2n1)CCC3	-29%	16µM*	12µM*	?	23µM*	-29%
Cc1ccc(Sc2c(C)nn(C(=O)c3ccc(Cl)cc3)c2C)cc1	nt	6%	-4%	nt	nt	nt
